This is part of a sample that, as a whole, favours compounds with a hit. Of some 83,000 tested, about 20% had one in any assay.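 48-hour exposure, single concentration, 96-well plates; percent growth endpoint where 0 means no net growth. Active: below 10.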 Active and inactive are the calls of the source.
What was measured:
Assay in all cases: NCI-60 one-dose screen, 48 h (100 = growth as untreated, 0 = no growth, -100 = all killed)
Conditions in all cases: 10 µM unless noted
SR leukemia = test system: SR leukemia
RPMI-8226 leukemia = test system: RPMI-8226 leukemia
OVCAR-8 ovarian = test system: OVCAR-8 ovarian
OVCAR-5 ovarian = test system: OVCAR-5 ovarian
OVCAR-4 ovarian = test system: OVCAR-4 ovarian
SK-OV-3 ovarian = test system: SK-OV-3 ovarian
IGROV1 ovarian = test system: IGROV1 ovarian
NCI/ADR-RES ovarian = test system: NCI/ADR-RES ovarian
OVCAR-3 ovarian = test system: OVCAR-3 ovarian
HS 578T breast = test system: HS 578T breast

Measured: growth

CSc1ccc(Cl)c(C(=O)Nc2sccc2C(N)=O)c1
inactive: SR leukemia 104% | RPMI-8226 leukemia 95.3% | OVCAR-8 ovarian 94.4% | OVCAR-5 ovarian 98.2% | OVCAR-4 ovarian 83.5% | SK-OV-3 ovarian 115% | IGROV1 ovarian 105% | NCI/ADR-RES ovarian 99%

Cc1ccc(Nc2ccc(Nc3ccc(C)cc3S(=O)(=O)O)c3c2C(=O)c2ccccc2C3=O)c(S(=O)(=O)O)c1
inactive: SR leukemia 108% | RPMI-8226 leukemia 87.8% | OVCAR-8 ovarian 97.6% | OVCAR-5 ovarian 106% | OVCAR-4 ovarian 102% | SK-OV-3 ovarian 111% | OVCAR-3 ovarian 95.5% | HS 578T breast 88.7% | NCI/ADR-RES ovarian 102%

Cc1cc(=O)[nH]c(N/N=C/c2cc(Br)ccc2O)n1
active: OVCAR-4 ovarian 7.34% | IGROV1 ovarian -0.435% | OVCAR-3 ovarian 6.58%
inactive: SR leukemia 28.4% | RPMI-8226 leukemia 31.2% | OVCAR-8 ovarian 16.7% | OVCAR-5 ovarian 39.1% | SK-OV-3 ovarian 19.1% | HS 578T breast 69% | NCI/ADR-RES ovarian 10.2%

CC(=O)Nc1ccc2c(c1)Cc1c(F)cccc1-2
inactive: SR leukemia 98.2% | RPMI-8226 leukemia 94.1% | OVCAR-8 ovarian 95.2% | OVCAR-5 ovarian 106% | OVCAR-4 ovarian 106% | SK-OV-3 ovarian 115% | IGROV1 ovarian 98.8% | OVCAR-3 ovarian 105% | NCI/ADR-RES ovarian 107%

Cc1nc(Nc2ccc(NC(=S)Nc3ccccc3)cc2)c2ccccc2n1
inactive: SR leukemia 80.5% | RPMI-8226 leukemia 98.6% | OVCAR-8 ovarian 101% | OVCAR-5 ovarian 110% | OVCAR-4 ovarian 121% | SK-OV-3 ovarian 107% | IGROV1 ovarian 99.8% | OVCAR-3 ovarian 118% | HS 578T breast 96% | NCI/ADR-RES ovarian 107%

CN1CCN(CCCOc2ccc3nc(Nc4cc(Cl)cc(Cl)c4)ccc3c2)CC1
active: SR leukemia -54.8% | RPMI-8226 leukemia -35.1% | OVCAR-8 ovarian -47.3% | OVCAR-5 ovarian -57.4% | OVCAR-4 ovarian -23.9% | SK-OV-3 ovarian -59% | IGROV1 ovarian -46.8% | OVCAR-3 ovarian -80.5% | HS 578T breast -34.7% | NCI/ADR-RES ovarian -34.8%

CCCCCCNCc1cc(C(C)(C)C)cc(CNCCCCCC)c1O
active: SR leukemia -52% | RPMI-8226 leukemia -29.8% | OVCAR-8 ovarian -80.2% | OVCAR-5 ovarian -69.9% | OVCAR-4 ovarian -94.8% | SK-OV-3 ovarian -90.5% | IGROV1 ovarian -77.5% | OVCAR-3 ovarian -86.6% | HS 578T breast -22.1% | NCI/ADR-RES ovarian -87.6%

COc1ccc(/C(C)=C(\c2ccc(Cl)cc2)c2ccc(OCCN3CCCCCC3)cc2)cc1F
inactive: OVCAR-8 ovarian 63.7% | OVCAR-5 ovarian 58.9% | OVCAR-4 ovarian 36% | SK-OV-3 ovarian 71.5% | IGROV1 ovarian 56.8% | HS 578T breast 44.1% | NCI/ADR-RES ovarian 65.7%
active: SR leukemia -12.6% | RPMI-8226 leukemia -9.96%

Cc1csc(NC(=O)c2sc3nc(-c4cccs4)ccc3c2N)n1
inactive: SR leukemia 81.5% | RPMI-8226 leukemia 81.1% | OVCAR-8 ovarian 97% | OVCAR-5 ovarian 116% | OVCAR-4 ovarian 114% | SK-OV-3 ovarian 96.1% | IGROV1 ovarian 109% | OVCAR-3 ovarian 111% | HS 578T breast 99.5% | NCI/ADR-RES ovarian 94.1%

C[N+](C)(C)CCOC(OCC[N+](C)(C)C)(c1ccccc1)c1ccccc1
inactive: SR leukemia 89.5% | RPMI-8226 leukemia 106% | OVCAR-8 ovarian 105% | OVCAR-5 ovarian 104% | OVCAR-4 ovarian 107% | SK-OV-3 ovarian 103% | IGROV1 ovarian 124% | HS 578T breast 115% | NCI/ADR-RES ovarian 97.9%

COc1ccc(/C(C)=N/NS(=O)(=O)c2ccc(C)cc2)cc1OC
inactive: SR leukemia 137% | RPMI-8226 leukemia 95.3% | OVCAR-8 ovarian 104% | OVCAR-5 ovarian 109% | OVCAR-4 ovarian 107% | SK-OV-3 ovarian 86.8% | IGROV1 ovarian 114% | OVCAR-3 ovarian 110% | NCI/ADR-RES ovarian 101%

COc1cc2c(=O)n(CCCn3ccnc3)c3c4cc5c(cc4ccc3c2cc1OC)OCO5
active: RPMI-8226 leukemia -31.9% | SK-OV-3 ovarian -11.4% | OVCAR-3 ovarian -8.36%
inactive: SR leukemia 10.5% | OVCAR-8 ovarian 15.1% | OVCAR-5 ovarian 13.9% | OVCAR-4 ovarian 28.6% | IGROV1 ovarian 19.5% | NCI/ADR-RES ovarian 10.5%

COc1cc(C2C=C(c3cccc(NC(C)=O)c3)Nc3ncnn32)cc(OC)c1OC (stereo not given)
active: SR leukemia -5.94% | OVCAR-3 ovarian -40.5%
inactive: RPMI-8226 leukemia 19% | OVCAR-8 ovarian 24.3% | OVCAR-5 ovarian 34.8% | OVCAR-4 ovarian 59.8% | SK-OV-3 ovarian 35.5% | HS 578T breast 19% | NCI/ADR-RES ovarian 76.1%

CNC(=O)c1cc(Oc2ccc3nc(Nc4cc(Cl)cc(Cl)c4)ccc3c2)ccn1
active: SR leukemia 6.56%
inactive: RPMI-8226 leukemia 57.6% | OVCAR-8 ovarian 67.9% | OVCAR-5 ovarian 104% | OVCAR-4 ovarian 57.2% | SK-OV-3 ovarian 86.2% | IGROV1 ovarian 79.6% | OVCAR-3 ovarian 57.8% | NCI/ADR-RES ovarian 35.6%

COc1cc(C2CC(c3ccc(Nc4nc(Nc5ccc(F)cc5)nc(Nc5ccc(Cl)cc5)n4)cc3)=NN2C(C)=O)cc(OC)c1OC (stereo not given)
inactive: SR leukemia 45.3% | RPMI-8226 leukemia 19.1% | OVCAR-8 ovarian 62.5% | OVCAR-5 ovarian 83.5% | OVCAR-4 ovarian 77.6% | SK-OV-3 ovarian 92.8% | IGROV1 ovarian 43.5% | HS 578T breast 75.7% | NCI/ADR-RES ovarian 69.8%

CCOc1cccnc1/C=N/NC(N)=S
active: SR leukemia 6.35% | IGROV1 ovarian -7.7%
inactive: RPMI-8226 leukemia 49.9% | OVCAR-8 ovarian 43.7% | OVCAR-5 ovarian 66.2% | OVCAR-4 ovarian 26.5% | SK-OV-3 ovarian 42.7% | OVCAR-3 ovarian 22.2% | HS 578T breast 60.4% | NCI/ADR-RES ovarian 48.8%

COc1ccc(/C(C)=C(\c2ccc(Cl)cc2)c2ccc(OCCN(C)C)cc2)cc1F
inactive: OVCAR-8 ovarian 65.5% | OVCAR-5 ovarian 78% | OVCAR-4 ovarian 56.1% | SK-OV-3 ovarian 92.9% | IGROV1 ovarian 47.6% | HS 578T breast 64.3% | NCI/ADR-RES ovarian 78.9%
active: SR leukemia -32% | RPMI-8226 leukemia -29.2%

CC(C)CCC[C@@H](C)[C@H]1CCC2C3=CCn4c(=O)ccc(=O)n4C3CC[C@@]21C (stereo not given in full)
active: SR leukemia -34.6% | RPMI-8226 leukemia -41.5% | OVCAR-8 ovarian -39.7% | OVCAR-5 ovarian -84.3% | OVCAR-4 ovarian -32.4% | SK-OV-3 ovarian -100% | OVCAR-3 ovarian -96.5% | HS 578T breast -12.2% | NCI/ADR-RES ovarian -28.7%

CNC(=O)c1cc(Oc2ccc3nc(NC(=O)Nc4cc(C(F)(F)F)cc(C(F)(F)F)c4)sc3c2)ccn1
active: SR leukemia -27.6% | RPMI-8226 leukemia -14.1% | OVCAR-8 ovarian -68.2% | OVCAR-5 ovarian -26.1% | OVCAR-4 ovarian -77.2% | SK-OV-3 ovarian -58% | IGROV1 ovarian -48.5% | NCI/ADR-RES ovarian -38.2%

COC(=O)[C@]12CC[C@@H](C)[C@H](C)[C@@H]1C1=CC[C@@H]3[C@@]4(C)C(C=O)=C[C@@](C)(CO)C4=CC[C@@]3(C)[C@]1(C)CC2
inactive: SR leukemia 15.5% | RPMI-8226 leukemia 12.8% | OVCAR-8 ovarian 32.2% | OVCAR-5 ovarian 62.9% | OVCAR-4 ovarian 31.7% | SK-OV-3 ovarian 76.3% | IGROV1 ovarian 45.4% | OVCAR-3 ovarian 24.3% | HS 578T breast 47.5% | NCI/ADR-RES ovarian 31.9%

N[C@H]1CCC[C@@H]1NCCCCN1C(=O)c2cccc3cccc(c23)C1=O
inactive: SR leukemia 20% | RPMI-8226 leukemia 75.1% | OVCAR-8 ovarian 39.9% | OVCAR-5 ovarian 74% | OVCAR-4 ovarian 36% | SK-OV-3 ovarian 95.2% | IGROV1 ovarian 39.3% | HS 578T breast 68.2% | NCI/ADR-RES ovarian 79.1%

N#Cc1c(N)n2c(nc1=Nc1ccc([N+](=O)[O-])cc1)sc1cc(Cl)ccc12
inactive: SR leukemia 34.7% | RPMI-8226 leukemia 49.7% | OVCAR-8 ovarian 94.5% | OVCAR-5 ovarian 101% | OVCAR-4 ovarian 86.1% | SK-OV-3 ovarian 76.4% | IGROV1 ovarian 82.3% | OVCAR-3 ovarian 108% | NCI/ADR-RES ovarian 95.2%

O=C(NCc1cn(Cc2cccc(Oc3ccccc3)c2)nn1)c1cccnc1NCc1ccc(Cl)cc1
active: RPMI-8226 leukemia -9.55% | OVCAR-3 ovarian 2.33% | NCI/ADR-RES ovarian 0.306%
inactive: SR leukemia 19.3% | OVCAR-8 ovarian 32.6% | OVCAR-5 ovarian 51.5% | OVCAR-4 ovarian 43.8% | SK-OV-3 ovarian 21.4% | IGROV1 ovarian 60.1%

N#Cc1c(N)nc2c(nnn2-c2cccc(C(F)(F)F)c2)c1N
inactive: SR leukemia 83.1% | RPMI-8226 leukemia 82.4% | OVCAR-8 ovarian 89.3% | OVCAR-5 ovarian 102% | OVCAR-4 ovarian 87.5% | SK-OV-3 ovarian 84.9% | IGROV1 ovarian 81.1% | OVCAR-3 ovarian 97.9% | NCI/ADR-RES ovarian 95.8%

CCNCCNc1cc(-c2ccc(F)cc2)c(C#N)c2nc3ccccc3n12
inactive: RPMI-8226 leukemia 36.4% | OVCAR-8 ovarian 42.2% | OVCAR-5 ovarian 89.9% | OVCAR-4 ovarian 31% | SK-OV-3 ovarian 94.5% | IGROV1 ovarian 60.4% | HS 578T breast 64.2% | NCI/ADR-RES ovarian 55.4%
active: SR leukemia -23% | OVCAR-3 ovarian 0.676%

CNC1(C#N)CCN(Cc2ccccc2)CC1
inactive: SR leukemia 132% | RPMI-8226 leukemia 110% | OVCAR-8 ovarian 113% | OVCAR-5 ovarian 100% | OVCAR-4 ovarian 103% | SK-OV-3 ovarian 99.4% | IGROV1 ovarian 101% | OVCAR-3 ovarian 99.9% | HS 578T breast 104% | NCI/ADR-RES ovarian 103%

CCCCn1c(=O)[nH]c(N)c(C(c2ccc(F)cc2)c2c(N)[nH]c(=O)n(CCCC)c2=O)c1=O
inactive: SR leukemia 42% | RPMI-8226 leukemia 50% | OVCAR-8 ovarian 66.5% | OVCAR-5 ovarian 94.4% | OVCAR-4 ovarian 64.6% | SK-OV-3 ovarian 80.6% | IGROV1 ovarian 78.8% | OVCAR-3 ovarian 54% | HS 578T breast 81.1% | NCI/ADR-RES ovarian 96.7%

Cc1cc(=O)c2cc3nc(-c4cccnc4)oc3c(Br)c2o1
inactive: SR leukemia 70.7% | RPMI-8226 leukemia 90% | OVCAR-8 ovarian 99.9% | OVCAR-5 ovarian 90.1% | OVCAR-4 ovarian 101% | SK-OV-3 ovarian 195% | OVCAR-3 ovarian 123% | HS 578T breast 116% | NCI/ADR-RES ovarian 83.9%
